In PubChem BioAssay (NCATS):
Records with an inconclusive call do not appear. The source made the active and inactive calls. The call rests on the fitted dose curve; in most records, active means well fitted curve in the direction sought with a large enough effect; inconclusive means small, poorly fitted or top-dose-only effect, or another doubt; inactive means no such curve, though single readings can be large; an effect the other way counts as inactive or inconclusive. Non-standard residues stand in square brackets, D forms with d. Residues, ends and D or L forms follow the SMILES beside them. *: point of attachment. Nva = CCC[C@H](N)C(=O)O; Cbz = O=C(OCc1ccccc1)*

What was measured:
[1] = qHTS of pediatric cancer cell lines to identify multiple opportunities for drug repurposing: Confirmatory screen for SK-N-MC cells (AID 1347111);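 further: cells exposed to compound for 48 h before the readout; nearly all actives have a fitted effect of over 70% in size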
Method in brief: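 Metabolically active cells were quantified by ATP-dependent luminescence (CellTiter-Glo, 15 min at room temperature) following 48 h treatment. Cells had been plated at 500-1,000 per well and settled for 5 h beforehand.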

[2] = qHTS of pediatric cancer cell lines to identify multiple opportunities for drug repurposing: Confirmatory screen for BT-12 cells (AID 1347112); further: nearly all actives have a fitted effect of over 55% in size
Method in brief: (§1)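 Cells (500-1,000/well) in growth media were settled 5 h at 37 degrees C, then given compounds for 48 h. Viability was read as CellTiter-Glo luminescence. Primary runs used MIPE at 11 points (0.78 nM-46 µM) and NPC at 8 points (0.59 nM-46 µM); follow-ups used 11 points.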

[3] = qHTS of pediatric cancer cell lines to identify multiple opportunities for drug repurposing: Confirmatory screen for LAN-5 cells (AID 1347113); further: nearly all actives have a fitted effect of over 65% in size
Method in brief: as §1

[4] = qHTS of pediatric cancer cell lines to identify multiple opportunities for drug repurposing: Confirmatory screen for DAOY cells (AID 1347114); further: nearly all actives have a fitted effect of over 65% in size
Method in brief: (§2)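 Viability measured as metabolically active cells via CellTiter-Glo luminescence following 48 hours of compound exposure, 11-point dilutions in confirmatory testing. 500-1,000 cells/well plated 5 hours before dosing; controls were DMSO and 2.3 µM bortezomib.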

[5] = qHTS of pediatric cancer cell lines to identify multiple opportunities for drug repurposing: Confirmatory screen for NB-EBc1 cells (AID 1347115);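 further: cells exposed to compound for 48 h before the viability read; nearly all actives have a fitted effect of over 45% in size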
Method in brief: as §1

[6] = qHTS of pediatric cancer cell lines to identify multiple opportunities for drug repurposing: Confirmatory screen for SJ-GBM2 cells (AID 1347116); further: nearly all actives have a fitted effect of over 60% in size
Method in brief: as §2

[7] = qHTS of pediatric cancer cell lines to identify multiple opportunities for drug repurposing: Confirmatory screen for BT-37 cells (AID 1347117); conditions: BT-37 pediatric cancer cells, viability; activity change, negative = cytotoxic: at 45.9 µM (top of the series); further: nearly all actives have a fitted effect of over 55% in size
Method in brief: as §1

[8] = qHTS of pediatric cancer cell lines to identify multiple opportunities for drug repurposing: Confirmatory screen for TC32 cells (AID 1347118);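 further: cells exposed to compound for 48 h before the read; nearly all actives have a fitted effect of over 65% in size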
Method in brief: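 Measured quantity: luminescence from CellTiter-Glo, reflecting metabolically active TC32 cells following 48 h of compound. Curves came straight from multi-point titrations, with 8 or 11 points in primary and 11 in confirmatory screening.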

[9] = qHTS of pediatric cancer cell lines to identify multiple opportunities for drug repurposing: Confirmatory screen for MG 63 (6-TG R) cells (AID 1347119); further: nearly all actives have a fitted effect of over 55% in size
Method in brief: as §1

[10] = qHTS of pediatric cancer cell lines to identify multiple opportunities for drug repurposing: Confirmatory screen for control Hh wild type fibroblast cells (AID 1347121); further: nearly all actives have a fitted effect of over 70% in size
Method in brief: as §1

Measured: Potency
Potency means the concentration at half of the fitted maximal effect.

C=CC(=O)Nc1cccc(Nc2nc(NC3CCC(N(C)C)CC3)nc3c2ncn3C(C)C)c1 (centres undefined)
inactive: [10]
active: [1] 2.61 µM | [2] 1.17 µM | [3] 0.827 µM | [4] 3.29 µM | [5] 7.37 µM | [6] 4.65 µM | [7] 0.827 µM | [8] 0.657 µM | [9] 3.69 µM

CC(C)C[C@H](NC(=O)[C@@H](NC(=O)c1cccc(-c2ccccc2)n1)[C@@H](C)O)B(O)O
active: [1] 0.0147 µM | [2] 0.0827 µM | [3] 0.0369 µM | [4] 0.0369 µM | [5] 0.0585 µM | [6] 0.0465 µM | [7] 0.0737 µM | [8] 0.0585 µM | [9] 0.0165 µM | [10] 20.8 µM

C[C@@H](Oc1ccc2[nH]nc(C=Cc3cnn(CCO)c3)c2c1)c1c(Cl)cncc1Cl
active: [1] 2.61 µM | [2] 23.3 µM | [3] 0.827 µM | [4] 18.5 µM | [5] 13.1 µM | [6] 18.5 µM | [7] 18.5 µM | [8] 2.33 µM | [9] 0.737 µM | [10] 13.1 µM

CC(=O)[C@]1(O)Cc2c(O)c3c(c(O)c2[C@@H](O[C@H]2C[C@H](N)[C@@H](O)[C@H](C)O2)C1)C(=O)c1ccccc1C3=O
active: [1] 0.522 µM | [2] 4.14 µM | [3] 0.329 µM | [4] 2.08 µM | [5] 0.465 µM | [6] 0.369 µM | [7] 0.329 µM | [8] 0.293 µM

CCC[C@@H](C=O)NC(=O)[C@H](CC(C)C)NC(=O)[C@H](CC(C)C)NC(=O)OCc1ccccc1 (Cbz-Leu-Leu-[Nva]-aldehyde)
active: [1] 0.414 µM | [2] 2.93 µM | [3] 1.47 µM | [4] 1.17 µM | [5] 2.33 µM | [6] 2.08 µM | [7] 1.17 µM | [8] 1.47 µM | [9] 0.827 µM | [10] 7.37 µM

CC[C@]12C=CCN3CC[C@@]4(c5cc([C@@]6(C(=O)OC)C[C@H]7C[C@@H](C(C)(F)F)CN(Cc8c6[nH]c6ccccc86)C7)c(OC)cc5N(C)[C@H]4[C@@](O)(C(=O)OC)[C@H]1OC(C)=O)[C@@H]32
active: [1] 9.27 µM | [8] 9.27 µM
inactive: all other assays above

CN(C)c1ccc(C(=O)NCCCCCCC(=O)NO)cc1
active: [1] 1.04 µM | [2] 13.1 µM | [3] 1.85 µM | [4] 3.29 µM | [5] 2.33 µM | [7] 1.65 µM | [8] 1.65 µM | [9] 1.47 µM

CC(C)C[C@@H](C=O)NC(=O)[C@H](CC(C)C)NC(=O)[C@H](CC(C)C)NC(=O)OCc1ccccc1 (Cbz-Leu-Leu-Leu-aldehyde)
active: [1] 0.369 µM | [2] 1.17 µM | [3] 1.04 µM | [4] 0.737 µM | [5] 1.47 µM | [6] 1.04 µM | [7] 0.585 µM | [8] 0.827 µM | [9] 0.585 µM | [10] 5.85 µM

Nc1nc2c(c(=O)[nH]1)N(C=O)[C@H](CNc1ccc(C(=O)N[C@@H](CCC(=O)O)C(=O)O)cc1)CN2
active: [1] 10.4 µM | [8] 10.4 µM
not listed: [10]
inactive: all other assays above

C=CCNC1=C2C[C@@H](C)C[C@H](OC)[C@@H](O)[C@@H](C)C=C(C)[C@H](OC(N)=O)[C@@H](OC)C=CC=C(C)C(=O)NC(=CC1=O)C2=O
active: [1] 2.33 µM | [3] 4.65 µM | [4] 4.65 µM | [5] 7.37 µM | [6] 0.165 µM | [7] 0.0928 µM | [8] 0.522 µM | [9] 2.61 µM
inactive: [2]

C=CC(=O)Nc1ccc2ncnc(Nc3ccc(OCc4cccc(F)c4)c(Cl)c3)c2c1
active: [1] 7.37 µM | [2] 10.4 µM | [3] 20.8 µM | [4] 7.37 µM | [5] 20.8 µM | [6] 2.61 µM | [7] 9.27 µM | [8] 7.37 µM | [9] 8.27 µM

COc1cc([C@@H]2c3cc4c(cc3[C@H](O)[C@H]3COC(=O)[C@@H]23)OCO4)cc(OC)c1OC
inactive: [10]
active: [1] 0.585 µM | [2] 1.04 µM | [3] 1.04 µM | [4] 0.414 µM | [5] 3.29 µM | [7] 1.17 µM | [8] 0.465 µM | [9] 0.737 µM

C#CCC(Cc1cnc2nc(N)nc(N)c2n1)c1ccc(C(=O)N[C@@H](CCC(=O)O)C(=O)O)cc1 (some centres undefined)
inactive: [3] | [9] | [10]
active: [1] 0.0522 µM | [2] 0.104 µM | [4] 0.117 µM | [5] 0.369 µM | [8] 0.0414 µM

Cn1cnc(=N)c2[nH]cnc21
not listed: [6]
inactive: all other assays above
